Assay outcomes: PubChem BioAssay, several laboratories
A selection: hits, their analogues and other compounds. The true share with any hit is near 2.6%.
Myeloid diff 2 – myeloid differentiation induction. ER-HoxA9 myeloid progenitors, lysozyme-GFP differentiation, flow cytometry. calls only at 10 µM. 360,000 compounds, 1% hits;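 active = normalized GFP-positive differentiation at or above the plate's own cutoff, the solvent-only control mean plus 3 SD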;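 note: cells exposed to compound for four days before flow analysis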
CRFBP-R2 block – antagonists of CRF-binding protein/CRF-R2 receptor complex; 350,000 compounds, 0.59% hits; inhibition, % at 11.8 µM; HEK293 CRF-R2/CRF-BP, CRF-induced calcium fluorescence;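 active = inhibition of the ligand-induced calcium signal above about 50% at the single tested concentration, limit read from the data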
CRFR2-BP ag – agonists of human CRF-binding protein/CRF-R2 receptor complex | HEK293 CRF-R2/CRF-BP, calcium dye fluorescence (FLIPR); percent of saturating CRF peptide response | activation, % at 13.2 µM | 350,000 compounds, 0.46% hits | AID 588473;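 active = activation of at least 50%, plus an integration ratio under a set limit after plate pattern correction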
IDE act – IDE (human) activation, cell-based. AID 493087. activation, % at 5.96 µM. 340,000 compounds, 0.073% hits. P14735. HEK cells, FAbeta-B cleavage, fluorescence polarization; 0% vehicle, 100% cell-free pure enzyme wells;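 active = activation above the mean of all tested compounds plus 3 SD, set per screening campaign, cut at about 17% in these data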
Target sequence (P14735 whole entry, looked up): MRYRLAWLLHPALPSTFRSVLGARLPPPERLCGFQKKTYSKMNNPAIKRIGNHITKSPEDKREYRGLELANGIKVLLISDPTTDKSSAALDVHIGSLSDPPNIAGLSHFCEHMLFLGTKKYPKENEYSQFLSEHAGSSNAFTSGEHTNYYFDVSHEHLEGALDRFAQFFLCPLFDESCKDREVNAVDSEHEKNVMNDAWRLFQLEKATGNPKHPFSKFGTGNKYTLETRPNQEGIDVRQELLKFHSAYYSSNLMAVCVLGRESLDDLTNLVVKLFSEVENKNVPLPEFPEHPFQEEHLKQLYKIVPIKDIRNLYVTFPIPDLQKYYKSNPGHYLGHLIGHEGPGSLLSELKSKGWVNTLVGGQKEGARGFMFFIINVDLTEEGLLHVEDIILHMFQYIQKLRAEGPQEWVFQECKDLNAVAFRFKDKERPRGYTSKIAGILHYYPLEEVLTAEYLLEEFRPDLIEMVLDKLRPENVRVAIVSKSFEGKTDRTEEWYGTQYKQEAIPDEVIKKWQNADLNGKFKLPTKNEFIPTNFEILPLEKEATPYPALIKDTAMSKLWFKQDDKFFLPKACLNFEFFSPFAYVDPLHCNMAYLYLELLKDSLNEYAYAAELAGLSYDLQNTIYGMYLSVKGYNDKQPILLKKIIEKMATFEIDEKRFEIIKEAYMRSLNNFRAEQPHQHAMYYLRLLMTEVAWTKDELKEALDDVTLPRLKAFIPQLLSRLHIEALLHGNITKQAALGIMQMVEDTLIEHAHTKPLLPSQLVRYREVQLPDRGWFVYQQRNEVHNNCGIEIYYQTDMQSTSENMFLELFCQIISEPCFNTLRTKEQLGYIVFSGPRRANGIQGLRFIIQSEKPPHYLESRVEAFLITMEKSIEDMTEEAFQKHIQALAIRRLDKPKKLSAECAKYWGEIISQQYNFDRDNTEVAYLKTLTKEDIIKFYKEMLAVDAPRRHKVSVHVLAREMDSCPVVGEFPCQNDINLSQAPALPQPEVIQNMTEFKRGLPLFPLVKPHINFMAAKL
IDE cell inh – cellular human IDE inhibition; HEK cells, FAbetaB cleavage, fluorescence polarization; inhibition, % at 5.59 µM; 320,000 compounds, 0.41% hits; AID 434962;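 active = percent inhibition above the average of all tested compounds plus 3 SD, set per screening campaign, cut at about 16% in these data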;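 note: IDE supplied by intact live HEK cells; FP after avidin binding of uncleaved biotin substrate so inhibition keeps polarization high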
TPT1 inh – blocks Candida albicans tRNA 2'-phosphotransferase. recombinant caTPT1, FP RNA substrate dephosphorylation. 300,000 compounds, 0.81% hits. inhibition, % at 5 µM. AID 1962;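 active = inhibition above the mean of all tested compounds plus 3 SD, set per screening campaign, cut at about 24% in these data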
A number is an active result; - = inactive; ? = inconclusive; . = not tested or not shown; + = active, no number.

SMILES	Myeloid diff 2	CRFBP-R2 block	CRFR2-BP ag	IDE act	IDE cell inh	TPT1 inh
COc1ccc(Br)cc1C1NC(=O)c2c(sc3c2CCN(C)C3)N1 (centres undefined)	-	-	-	-	.	.
O=C(/C=C/c1ccccc1)Nc1ccc(Cl)cn1	?	-	-	-	.	.
Cc1nc2c(C)cccc2cc1C(=O)N/N=C/c1ccc(O)cc1	-	71	-	-	-	-
CN1C(=S)N(c2cccnc2)C(=O)/C1=C\c1ccc(C(C)(C)C)cc1	-	-	-	-	-	-
CCc1nc(N)nc(N)c1-c1ccc(Cl)cc1	+	-	-	-	-	-
COc1cc2ccc(C(C)=NNC(N)=S)cc2cc1OC	+	-	-	.	.	.
COc1ccc(C(=O)NNC(=S)NC(=O)C(C)(C)C)cc1	-	-	127.1	-	-	-
C=CCC(C=C)S(=O)(=O)c1ccc(C)cc1 (centres undefined)	+	-	-	-	-	-
Cc1cc(C)n(CCC(=O)N=Nc2c(O)[nH]c3ccc(Br)cc23)n1	-	93	-	-	-	-
O=c1cc[nH]c2c(Cl)cccc12	-	92	-	-	-	-
COc1ccc(-c2csc(NC(=O)c3c(C)noc3C)n2)cc1	-	-	-	-	-	.
CCN1CCCC1CNC(=O)c1cc2cc(F)ccc2[nH]1 (centres undefined)	-	-	-	-	-	-
CN(C(=O)CCS(=O)(=O)c1ccc2c(c1)oc(=O)n2C)C1CCCCC1	-	68	-	-	-	-
Fc1ccc(-c2c[nH]c(=S)n2Cc2ccccc2)cc1	-	-	-	-	-	-
CC(=O)Nc1cccc(-c2ccnc3c2CC(C)(C(=O)NCCC(F)(F)F)O3)c1 (centres undefined)	+	.	.	.	.	.
N#Cc1cnc(SCC(=O)c2ccccc2)nc1N	-	-	-	-	-	-
CC(C)(C)OC(=O)N1CCC(c2cc(=O)n3[nH]cc(C(=O)NC4CCCC4)c3n2)CC1	-	50.6	-	-	-	-
COc1cc2c(cc1OC)C1(Nc3c-2c(-c2ccccc2)nn3-c2ccccc2)C(=O)Nc2ccccc21 (centres undefined)	-	-	-	-	-	-
CCOCCCN(Cc1cc2cc(C)cc(C)c2[nH]c1=O)C(=O)N(CC)CC	-	51.6	-	-	-	-
Cc1nc(C)c(C(=O)N2CCCC(C(=O)c3cc(F)ccc3F)C2)s1 (centres undefined)	-	-	-	-	-	-
O=C(O)c1ccc(N2C(=O)/C(=C/c3ccc(-c4ccc([N+](=O)[O-])cc4)o3)C=C2c2ccccc2)cc1	+	-	-	-	-	-
CSc1nc2cc(Cl)ccc2s1	-	51.7	-	-	-	-
COc1ccc(CN(C(=O)c2ccc(C)cc2)C2CCS(=O)(=O)C2)cc1 (centres undefined)	-	64	-	-	-	-
COc1ccc(C)c(NC(=O)NCCc2cnc[nH]2)c1	.	-	-	-	-	-
C=C(C)C1CC=C(C)/C(=N\NC(=S)Nc2ccc(C)cc2)C1 (centres undefined)	-	-	-	-	-	-
SMILES	Myeloid diff 2	CRFBP-R2 block	CRFR2-BP ag	IDE act	IDE cell inh	TPT1 inh
Cc1cccc2cc(/C=N/NC(=O)c3ccccc3O)c(Cl)nc12	-	-	55	-	-	-
Cc1cccc(N2CCN(C(=O)CCc3nc4ccccc4c(=O)[nH]3)CC2)c1C	-	74	-	-	-	.
COc1ccc(C(=O)NC(=S)NNC(=O)c2ccco2)cc1	-	-	-	-	-	-
CCC(=O)OCCn1c(Br)nc2c1c(=O)[nH]c(=O)n2C	-	-	-	-	-	-
O=C(NC(=S)NCC1CCCO1)C(c1ccccc1)c1ccccc1 (centres undefined)	-	55.5	-	-	-	-
CCc1noc(C)c1C(=O)NCCN1C(=O)S/C(=C\c2ccccc2F)C1=O	-	-	-	.	.	.
O=C(CCN1C(=O)/C(=C/c2cccs2)SC1=S)Nc1ccc(O)cc1	-	-	-	-	-	-
O=C(COC(=O)c1cccc(Cl)c1)Nc1cc(S(=O)(=O)N2CCOCC2)ccc1N1CCOCC1	-	-	-	-	.	.
COc1cc2[nH]c3c(=O)n4c(nc3c2cc1OC)SCCC4	-	93	-	-	-	-
CN(CC(=O)Nc1cccc(F)c1)C(=O)C1CCC(C(=O)N(C)CC(=O)Nc2cccc(F)c2)CC1 (centres undefined)	-	-	-	-	.	.
Cc1ccccc1-n1c(CSC(=N)N)nc2ccccc2c1=O	-	51.9	-	-	-	-
COc1ccc(OC)c(S(=O)(=O)N2c3ccccc3CC2C)c1 (centres undefined)	-	53	-	-	-	-
CC(=O)c1ccc(S(=O)(=O)Nc2ccc(-c3cn4c(n3)SCC4)cc2)cc1	-	-	-	-	-	-
COCCCNC(=O)CC1C[C@H](C(=O)N2CCCCC2)[C@@]2(C)c3[nH]c4ccc(OC)cc4c3CCN2C1=O (some centres undefined)	-	-	-	-	.	.
O=C(Nc1ccc(S(=O)(=O)Nc2nccs2)cc1)c1c(F)c(F)c(F)c(F)c1F	?	-	-	-	-	-
CCOc1cc(C(=O)OCC(=O)N(C)c2ccccc2)cc(OCC)c1OCC	-	-	-	-	-	-
COc1ccc(C(=O)COC(=O)CCNS(=O)(=O)c2ccc(NC(C)=O)cc2)c(OC)c1	-	51.3	-	-	-	-
c1ccc(-c2nc3nonc3nc2-c2ccccc2)cc1	-	54.2	-	-	-	-
COc1cc(CNc2ccc(S(N)(=O)=O)cc2)ccc1OCC(=O)NC1CCCCC1	-	-	-	-	-	-
CCN(CC)CCn1c(=O)n(-c2ccc(Cl)cc2)c(=O)c2c3c(sc21)CN(C)CC3	+	-	-	-	-	-
Cc1ccc(CCNC(=O)C2CCC(=O)N2C2CCCC2)cc1 (centres undefined)	-	62.5	-	-	-	-
O=C(O)c1ccccc1Nc1ccc([N+](=O)[O-])c2nonc12	-	-	-	21.6	-	-
O=C1NC(=S)N/C1=C/c1cccc([N+](=O)[O-])c1O	-	-	-	-	-	-
CCCNCc1cc(OC)c(OCCC)cc1Cl	+	-	-	-	-	-
